The values that follow come from PubChem BioAssay (NCI).

The structures appear in SMILES notation. The panel holds about 79,000 compounds, 15% with a hit somewhere; the sample as a whole holds those more often. Unmarked numbers belong to inactive results. Calls of active or inactive are those of the source. No stated cut-off is given here; in the data, active means growth inhibition above about 70%; inactive means the rest.

Assay [1] is described as follows: NCI Yeast Anticancer Drug Screen. Data for the rad50 strain (AID 155).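 Further: 0% = growth of vehicle-only cultures of the same strain.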 The note with it: S. cerevisiae rad50 strain growth inhibition, hits give high values. The method, boiled down: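 Compounds were tested on a yeast strain with an engineered DNA damage repair alteration; the reported value is growth inhibition normalised to vehicle treatment.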
A short description of assay [2]: NCI Yeast Anticancer Drug Screen. Data for the mec2-1 strain (AID 157). The note with it: S. cerevisiae mec2-1 strain, hits give high values. The method, boiled down:
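Strain: mec2-1 (DNA repair/cell cycle alteration). Compound exposure, then growth measured; inhibition expressed relative to vehicle.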

Assay [3] is described as follows: NCI Yeast Anticancer Drug Screen. Data for the sgs1 mgt1 strain (AID 161).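 Further: 0% = growth of cultures given vehicle only.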 The note with it: S. cerevisiae sgs1 mgt1 strain, hits give high values. The gist of the method:
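Genetically altered yeast, compound exposure, growth inhibition relative to vehicle.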

A short description of assay [4]: NCI Yeast Anticancer Drug Screen. Data for the cln2 rad14 strain (AID 165).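 Further: 0% = growth equal to vehicle treated cultures.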 The note with it: S. cerevisiae cln2 rad14 strain, hits give high values. The method, boiled down:
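Compounds are applied to the cln2 rad14 yeast strain, and growth is then compared with that of vehicle-treated cultures to give inhibition.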

Assay [5] can be described thus: NCI Yeast Anticancer Drug Screen. Data for the bub3 strain (AID 167). The following applies: S. cerevisiae bub3 mutant strain, hits give high values. The gist of the method:
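Growth of a checkpoint-deficient yeast mutant is measured after compound exposure. Values represent inhibition relative to vehicle.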

The nature of assay [6]: NCI Yeast Anticancer Drug Screen. Data for the mlh1 rad18 strain (AID 175). The following applies: S. cerevisiae mlh1 rad18 strain growth inhibition, hits give high values. The method, boiled down:
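Read-out is yeast growth inhibition, calculated against vehicle-only controls. The compound was applied to a strain engineered with DNA damage repair alterations.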

Setting [7] is: at 5.0 µM (retest, dose inferred, filed as 0.5).
[8] abbreviates: at 50.0 µM (retest, dose inferred, filed as 5.0).

With `O=c1c(Cl)cc2nc3ccccc3sc-2c1Cl`, the growth inhibition is 21% in assay [1] (setting [7]); 72% (active) in assay [1] (setting [8]); 84% (active) in assay [1] (at 50.0 µM); 42% in assay [2] (setting [7]); 84% (active) in assay [2] (setting [8]); 6.5% in assay [2] (at 50.0 µM). Also, the growth inhibition in assay [3] (setting [7]) is 33%; in assay [3] (setting [8]), 79% (active); in assay [3] (at 50.0 µM) it was 83.8% (active); in assay [4] (setting [7]), 1%; in assay [4] (setting [8]), 54%; in assay [4] (at 50.0 µM), -0.05%. In addition, the growth inhibition in assay [5] (setting [7]) was 38%; in assay [5] (setting [8]) it was 85% (active); in assay [5] (at 50.0 µM) it was 80.5% (active); in assay [6] (setting [7]) it was 55%; in assay [6] (setting [8]) it was 87% (active); in assay [6] (at 50.0 µM), 83% (active).

With `Nc1ccc(C(=O)Oc2cccccc2=O)cc1`, the growth inhibition in assay [1] (setting [7]) was 3%; in assay [1] (setting [8]), 36%; in assay [1] (at 50.0 µM) it was 82% (active); in assay [2] (setting [7]) it was 2%; in assay [2] (setting [8]) it was 32%; in assay [2] (at 50.0 µM), 42.9%. The growth inhibition is 7% in assay [3] (setting [7]); 52% in assay [3] (setting [8]); 91.5% (active) in assay [3] (at 50.0 µM); 3% in assay [4] (setting [7]); 20% in assay [4] (setting [8]); 16.1% in assay [4] (at 50.0 µM). The growth inhibition in assay [5] (setting [7]) is -1%; in assay [5] (setting [8]), 32%; in assay [5] (at 50.0 µM), 77.2% (active); in assay [6] (setting [7]), 4%; in assay [6] (setting [8]), 78% (active); in assay [6] (at 50.0 µM), 95.4% (active).

On to `C=CCCCCn1c2ccccc2c2c(C)c3c[n+](C)ccc3c(C)c21`, for which the growth inhibition was 99% (active) in assay [1] (setting [7]); 99% (active) in assay [1] (setting [8]); 89.7% (active) in assay [1] (at 50.0 µM); 99% (active) in assay [2] (setting [7]); 99% (active) in assay [2] (setting [8]); 91.8% (active) in assay [2] (at 50.0 µM). Further, the growth inhibition in assay [3] (setting [7]) was 97% (active); in assay [3] (setting [8]), 97% (active); in assay [3] (at 50.0 µM) it was 90.3% (active); in assay [4] (setting [7]), 100% (active); in assay [4] (setting [8]) it was 100% (active); in assay [4] (at 50.0 µM), 90.7% (active). Moreover, the growth inhibition is 98% (active) in assay [5] (setting [7]); 98% (active) in assay [5] (setting [8]); 91.4% (active) in assay [5] (at 50.0 µM); 98% (active) in assay [6] (setting [7]); 98% (active) in assay [6] (setting [8]); 88.8% (active) in assay [6] (at 50.0 µM).

For `CCCCCCCCCCCC(=O)NCCc1ccc(O)c(O)c1`, the growth inhibition was 4% in assay [1] (setting [7]); 94% (active) in assay [1] (setting [8]); 97.2% (active) in assay [1] (at 50.0 µM); 5% in assay [2] (setting [7]); 96% (active) in assay [2] (setting [8]); 98.5% (active) in assay [2] (at 50.0 µM). Moreover, the growth inhibition in assay [3] (setting [7]) was 4%; in assay [3] (setting [8]) it was 95% (active); in assay [3] (at 50.0 µM) it was 97.5% (active); in assay [4] (setting [7]), -3%; in assay [4] (setting [8]), 55%; in assay [4] (at 50.0 µM), 94.2% (active). Also, the growth inhibition in assay [5] (setting [7]) was -7%; in assay [5] (setting [8]), 91% (active); in assay [5] (at 50.0 µM) it was 95.8% (active); in assay [6] (setting [7]), 1%; in assay [6] (setting [8]), 96% (active); in assay [6] (at 50.0 µM), 98% (active).

For the compound `Cc1ccc(N=Nc2c(-c3ccccc3)nn(C(=S)S)c2-c2ccccc2)cc1`, the growth inhibition in assay [1] (setting [7]) was 8%; in assay [1] (setting [8]) it was 48%; in assay [1] (at 50.0 µM) it was 49.7%; in assay [2] (setting [7]), 9%; in assay [2] (setting [8]) it was 37%; in assay [2] (at 50.0 µM), 38.5%. The growth inhibition in assay [3] (setting [7]) is 12%; in assay [3] (setting [8]), 72% (active); in assay [3] (at 50.0 µM) it was 55.8%; in assay [4] (setting [7]), 5%; in assay [4] (setting [8]), 39%; in assay [4] (at 50.0 µM) it was 16.2%. The growth inhibition is 36% in assay [5] (setting [7]); 84% (active) in assay [5] (setting [8]); 85.2% (active) in assay [5] (at 50.0 µM); 7% in assay [6] (setting [7]); 34% in assay [6] (setting [8]); 61.8% in assay [6] (at 50.0 µM).

Turning to `Cc1ccc(NC(=O)CCCC(=O)C(C#N)c2ccccc2C)cc1C` (stereo not given), the growth inhibition in assay [1] (setting [7]) was -5%; in assay [1] (setting [8]), 7%; in assay [1] (at 50.0 µM), -17.3%; in assay [2] (setting [7]), -2%; in assay [2] (setting [8]), 3%; in assay [2] (at 50.0 µM) it was 11.4%. The growth inhibition was -5% in assay [3] (setting [7]); -19% in assay [3] (setting [8]); 10.6% in assay [3] (at 50.0 µM); -8% in assay [4] (setting [7]); -5% in assay [4] (setting [8]); -19.1% in assay [4] (at 50.0 µM). The growth inhibition in assay [5] (setting [7]) is -1%; in assay [5] (setting [8]) it was 2%; in assay [5] (at 50.0 µM), 5.75%; in assay [6] (setting [7]), 1%; in assay [6] (setting [8]), -4%; in assay [6] (at 50.0 µM), 12.1%.

In the case of `Cc1ccnc2[nH]c3ccccc3c(=O)c12`, the growth inhibition in assay [1] (setting [7]) was 29%; in assay [1] (setting [8]) it was 98% (active); in assay [1] (at 50.0 µM), 81.5% (active); in assay [2] (setting [7]), 38%; in assay [2] (setting [8]), 98% (active); in assay [2] (at 50.0 µM), 69.5%. Besides, the growth inhibition in assay [3] (setting [7]) is 18%; in assay [3] (setting [8]), 96% (active); in assay [3] (at 50.0 µM), 65.5%; in assay [4] (setting [7]), 30%; in assay [4] (setting [8]) it was 96% (active); in assay [4] (at 50.0 µM), 21.4%. Besides, the growth inhibition was 15% in assay [5] (setting [7]); 96% (active) in assay [5] (setting [8]); 65.2% in assay [5] (at 50.0 µM); 36% in assay [6] (setting [7]); 99% (active) in assay [6] (setting [8]); 77.7% (active) in assay [6] (at 50.0 µM).

In the case of `Oc1ccccc1C(=NNc1ccccc1)c1ccccc1O`, the growth inhibition was 40% in assay [1] (setting [7]); 96% (active) in assay [1] (setting [8]); 94.8% (active) in assay [1] (at 50.0 µM); 27% in assay [2] (setting [7]); 98% (active) in assay [2] (setting [8]); 94.8% (active) in assay [2] (at 50.0 µM). Also, the growth inhibition in assay [3] (setting [7]) was 46%; in assay [3] (setting [8]) it was 97% (active); in assay [3] (at 50.0 µM), 94.8% (active); in assay [4] (setting [7]), 49%; in assay [4] (setting [8]), 97% (active); in assay [4] (at 50.0 µM), 95.8% (active). The growth inhibition in assay [5] (setting [7]) is 42%; in assay [5] (setting [8]), 98% (active); in assay [5] (at 50.0 µM) it was 95.8% (active); in assay [6] (setting [7]), 70% (active); in assay [6] (setting [8]) it was 98% (active); in assay [6] (at 50.0 µM), 90.9% (active).

Take `CC(=O)c1c(O)c2cccc3c2n(c1=O)CCC3`: the growth inhibition is 26% in assay [1] (setting [7]); 99% (active) in assay [1] (setting [8]); 97.2% (active) in assay [1] (at 50.0 µM); -13% in assay [2] (setting [7]); 99% (active) in assay [2] (setting [8]); 91.6% (active) in assay [2] (at 50.0 µM). The growth inhibition in assay [3] (setting [7]) is 4%; in assay [3] (setting [8]), 98% (active); in assay [3] (at 50.0 µM), 94.9% (active); in assay [4] (setting [7]), 3%; in assay [4] (setting [8]) it was 98% (active); in assay [4] (at 50.0 µM), 71.3% (active). Further, the growth inhibition was -2% in assay [5] (setting [7]); 99% (active) in assay [5] (setting [8]); 84.4% (active) in assay [5] (at 50.0 µM); 11% in assay [6] (setting [7]); 98% (active) in assay [6] (setting [8]); 95.3% (active) in assay [6] (at 50.0 µM).

Consider `Cc1ccc2c(c1)C1(SC(C)C(=O)N1c1ccc(Cl)cc1)C(=O)N2CN1CCOCC1` (stereo not given), for which the growth inhibition was 5% in assay [1] (setting [7]); 98% (active) in assay [1] (setting [8]); 18.6% in assay [1] (at 50.0 µM); -4% in assay [2] (setting [7]); 97% (active) in assay [2] (setting [8]); 5.5% in assay [2] (at 50.0 µM). Also, the growth inhibition in assay [3] (setting [7]) is -3%; in assay [3] (setting [8]) it was 95% (active); in assay [3] (at 50.0 µM) it was 0.4%; in assay [4] (setting [7]) it was -4%; in assay [4] (setting [8]) it was 92% (active); in assay [4] (at 50.0 µM), -17.3%. Besides, the growth inhibition in assay [5] (setting [7]) is 11%; in assay [5] (setting [8]), 97% (active); in assay [5] (at 50.0 µM), 16%; in assay [6] (setting [7]), 11%; in assay [6] (setting [8]) it was 98% (active); in assay [6] (at 50.0 µM) it was 29.9%.
